Most compounds without a hit are left out; they make up all but 18% or so of the library.
DT40 TDP1 no CPT = qHTS for Inhibitors of human tyrosyl-DNA phosphodiesterase 1 (TDP1): qHTS in cells in absence of CPT | DT40 Tdp1-/- hTDP1 cells, no CPT, ATP luminescence, 48 h | Potency, µM (series often up to 46.2 µM), without a hit: at the top dose activity change, negative = growth inhibition, usual class: inhibitors | hit rate 15% among 420,000 | AID 686978, 2013; further: potency means the concentration at half of the fitted maximal effect; nearly all actives have a fitted effect of over 55% in size
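No-CPT arm: Tdp1-/-;hTDP1 DT40 cells (400/well) plus compounds, incubated ≥48 hr at 37 °C. Readout CellTiter-Glo luminescence.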
Six1-Eya2 blk = blocks human Six1 binding to Eya2 | hit rate 0.56% among 360,000 | activity change, % (test concentration not listed) | AlphaScreen GST-Six1/His-Eya2 binding, biochemical; stronger effect = lower value | Q15475+O00167; in the data active means activity change below about -65%; inconclusive means mostly about -30% to -63%
Target sequence (O00167 whole entry, looked up): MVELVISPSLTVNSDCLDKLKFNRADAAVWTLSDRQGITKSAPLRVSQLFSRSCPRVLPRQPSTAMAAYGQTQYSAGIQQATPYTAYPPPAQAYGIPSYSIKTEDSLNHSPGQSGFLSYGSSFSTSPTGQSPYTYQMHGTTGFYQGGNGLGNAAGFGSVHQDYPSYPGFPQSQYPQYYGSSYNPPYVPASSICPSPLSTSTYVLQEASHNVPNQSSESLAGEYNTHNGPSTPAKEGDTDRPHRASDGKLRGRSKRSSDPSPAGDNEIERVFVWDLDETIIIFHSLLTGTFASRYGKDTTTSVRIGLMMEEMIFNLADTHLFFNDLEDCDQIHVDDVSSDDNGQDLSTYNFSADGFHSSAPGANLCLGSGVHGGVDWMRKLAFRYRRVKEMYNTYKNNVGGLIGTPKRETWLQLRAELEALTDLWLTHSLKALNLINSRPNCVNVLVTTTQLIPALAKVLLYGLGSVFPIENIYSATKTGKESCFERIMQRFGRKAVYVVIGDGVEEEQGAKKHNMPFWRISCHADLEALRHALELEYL
Target sequence (Q15475 whole entry, looked up): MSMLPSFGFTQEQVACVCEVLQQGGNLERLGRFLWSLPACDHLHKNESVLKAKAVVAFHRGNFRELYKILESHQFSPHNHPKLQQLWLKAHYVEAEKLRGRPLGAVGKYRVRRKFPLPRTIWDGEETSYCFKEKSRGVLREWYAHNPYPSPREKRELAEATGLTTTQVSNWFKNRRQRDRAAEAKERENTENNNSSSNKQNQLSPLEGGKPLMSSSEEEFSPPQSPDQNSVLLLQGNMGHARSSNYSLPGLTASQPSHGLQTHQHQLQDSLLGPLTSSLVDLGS
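Compounds are tested against tagged Six1 and Eya2 proteins bridged by glutathione donor and nickel acceptor beads; after a one-hour incubation at 37 °C without light, AlphaScreen emission is recorded.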
CtBP-E1A blk = inhibitors of CtBP/E1A interaction | AlphaScreen GST-E1A/His-CtBP binding, 1536-well; stronger effect = lower value | activity change, % (no concentration beside the values) | hit rate 0.49% among 340,000; in the data active means activity change below about -65%; inconclusive means mostly about -30% to -63%
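GST-E1A and His-tagged CtBP (125 nM each as 5X stock) were preincubated with pin-transferred compound for 2 h at 37 °C in the dark, then glutathione donor and nickel acceptor beads were added for 1 h before AlphaScreen reading.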
IL1B secr inh = inflammasome signaling inhibition, IL-1 beta readout; THP-1 LPS/ATP IL-1B secretion, AlphaLISA, 16 h; stronger effect = lower value; activity change, % at 57.5 µM; hit rate 4.7% among 360,000; AID 743279; in the data active means activity change below about -50%; inconclusive means mostly about -30% to -49%
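THP-1 cells pretreated 1 hr with compounds (up to 57.5 uM final), then stimulated with LPS (250 ng/mL final) plus ATP (1.25 mM final); secreted IL-1B measured by AlphaLISA after 16 hr, decreased signal indicating inhibition.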
TDP1 inh = blocks human tyrosyl-DNA phosphodiesterase 1; AID 485290; Potency, µM (series often up to 130 µM), for the others: at the top dose activity change, negative = inhibition, usual class: inhibitors; recombinant TDP1, AlphaScreen DNA substrate cleavage; hit rate 0.28% among 350,000; further: potency means the concentration at half of the fitted maximal effect; nearly all actives have a fitted effect of over 40% in size
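Enzyme-compound mixtures sat 15 min at room temperature, followed by a 5 min reaction with 15 nM final substrate and 10 min with AlphaScreen beads. Recombinant human Tdp1 was used at 1 nM final.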
TDP1 cell CPT = DT40-hTDP1 cell growth loss with CPT; hit rate 12% among 420,000; Potency, µM (highest dose often 46.2 µM), inactives show at the top dose activity change, negative = growth inhibition, actives largely listed as inhibitors; AID 686979; chicken DT40 Tdp1-/-;hTDP1 cells + 20 nM CPT, ATP luminescence, 48 h; further: potency means the concentration at half of the fitted maximal effect; nearly all actives have a fitted effect of over 55% in size
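Cell growth measured by CellTiter-Glo luminescence after a minimum 48 h, 37 C compound exposure with 20 nM CPT in Tdp1-knockout DT40 cells stably expressing hTDP1, seeded 400/well; qHTS titration format.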
Numbers without * were called inactive; ? = inconclusive; · = no result given; [ ] = remark or other dose. Unless noted, the call rests on the fitted dose curve; in most records, active means well fitted curve in the direction sought with a large enough effect; inconclusive means small, poorly fitted or top-dose-only effect, or another doubt; inactive means no such curve, though single readings can be large; an effect the other way counts as inactive or inconclusive. On the % scale 0 is the no-effect control and ±100 the full control effect.

SMILES | DT40 TDP1 no CPT | Six1-Eya2 blk | CtBP-E1A blk | IL1B secr inh | TDP1 inh | TDP1 cell CPT
CCCCOC(=O)c1ccc(NC(=O)c2cc(-c3cccs3)on2)cc1 | ? | · | · | · | -1.6% | -29.3%
COc1ccccc1N1CCN(C(=O)c2cc(-c3cccs3)on2)CC1 | ? | 11.2 | 32.1 | 2.2 | 4.5%[56.1 µM] | ?
O=C(CCS(=O)(=O)c1ccccc1)N(CCCN1CCOCC1)c1nc2ccc(F)cc2s1 | 3.66µM* | 0.5 | 4.0 | -82.3* | -9.5% | 2.59µM*
CCCCCC(=O)N(c1ccc(OCC)cc1)S(=O)(=O)c1ccc2c(c1)n(C)c(=O)n2C | 16.4µM* | · | · | · | 4.7% | 20.6µM*
CCOC(=O)C1CCN(C(=O)c2ccccc2NC(=O)c2ccc(Cl)cc2)CC1 | 23.1µM* | 12.2 | 4.8 | 32.9 | 3.2% | ?
COC(=O)c1sc(N2C(=O)C(O)=C(C(=O)c3ccc(C)o3)C2c2cccs2)nc1C (stereo unspecified) | 10.4% | -14.7 | 0.0 | 11.0 | 7.9% | 2.8%
COc1cc(NC(=O)c2cc([N+](=O)[O-])ccc2NC(=O)CNC2CCCCC2)cc(OC)c1 | 16.4µM* | -10.0 | -20.2 | 15.2 | 7.6% | 20.6µM*
O=C(Nc1ccccc1)N(O)c1ccc(Cl)cc1 | 29.1µM* | -11.2 | 0.2 | 9.8 | 0.0% | 18.4µM*
CCOC(=O)/C(=C/C=C1\Sc2cc(OCC)c(OCC)cc2N1CC)C(C)=O | 4.61µM* | ? | ? | -1.7 | 2.7% | 7.31µM*
COc1ccc(C(=O)Nc2nc(C)cc(C)n2)cc1 | 13.1% | 10.2 | 5.1 | -1.0 | 2.8% | -2.0%
COc1cccc(NC(=O)C2(C)CCN2Cc2ccc(OC)c3ccccc23)c1 (stereo unspecified) | -75.0% | -2.9 | 0.3 | -17.2 | · | ?
CCCCC(CC)COC(=O)C(C#N)=C(c1ccccc1)c1ccccc1 (stereo unspecified) | 18.4µM* | -3.6 | -1.1 | 8.2 | -4.6% | ?
NC(Cc1ccc(F)cc1)c1csc(Nc2ccc(S(N)(=O)=O)cc2)n1 (stereo unspecified) | ? | -8.8 | -11.4 | -14.6 | · | ?
COc1ccc(Cn2c(=O)c3ccccc3n3c(-c4cccc(OC)c4OC)nnc23)cc1 | 16.4µM* | · | · | · | 5.7% | ?
O=C(NC(=S)Nc1ccccc1Br)c1cccnc1 | ? | 2.2 | · | 0.0 | · | 1.5%
COc1cccc(-c2sc3ccccc3c2-c2ccc(OCCN(C)C)cc2)c1 | 18.4µM* | -26.1 | ? | ? | 11.1% | ?
Cc1ccccc1NC(=O)CC1SC(=O)N(c2ccccc2)C1=O (stereo unspecified) | 4.61µM* | 6.7 | -0.9 | 24.7 | 4.5% | 6.51µM*
NNC(=O)c1n[nH]c2c1CC(C1CCCCC1)CC2 (stereo unspecified) | 5.8µM* | 0.5 | -9.5 | -11.3 | -0.3% | 5.17µM*
Cc1onc(-c2ccccc2Cl)c1C(=O)c1ccccc1 | ? | 11.7 | 13.5 | · | -3.7% | -9.4%
Cc1cccc(/C=C2\Sc3ccc(C(=O)NCC4CCCO4)cc3N(C)C2=O)c1 (stereo unspecified) | ? | 5.6 | -1.6 | -9.0 | 5.8% | 12.5%
Cc1ccc(NC(=O)CCNC(=O)c2ccc(Br)cc2)cc1S(=O)(=O)N1CCCCCC1 | 16.4µM* | -6.8 | 7.7 | 5.9 | 3.9% | ?
CC(=O)N1CCCN(Cc2cn(-c3cc(C)ccc3C)nc2-c2ccccc2)CC1 | ? | -5.5 | 1.3 | 21.8 | -2.6% | 18.4µM*
NC(=O)c1ccsc1NC(=O)COC(=O)Cc1c[nH]c2ccccc12 | 16.4µM* | -11.9 | -0.7 | 5.6 | -5.1% | ?
Cn1c(=O)c2nc(SCCO)n(C)c2n(C)c1=O | ? | 1.8 | 3.7 | -4.6 | · | 5.2%
O=C(Cn1cc(C(=O)COc2ccccc2)c2ccccc21)NCc1ccco1 | ? | 0.8 | -0.6 | -12.1 | 11.6% | ?
SMILES | DT40 TDP1 no CPT | Six1-Eya2 blk | CtBP-E1A blk | IL1B secr inh | TDP1 inh | TDP1 cell CPT
COc1ccc(-c2c(=O)n(OCc3ccccn3)c3ccccc3[n+]2[O-])cc1OC | ? | -0.9 | -0.6 | 2.8 | 2.5% | -28.7%
Cc1c(Cl)cccc1NC(=O)C(C)n1c(=O)cc(-c2ccccc2)c2c(C)nn(C)c21 (stereo unspecified) | -12.9% | · | · | · | 5.8% | -3.9%
Cc1cc(NC(=O)C2CC(c3ccc(F)cc3)=NO2)no1 (stereo unspecified) | 0.1% | 4.0 | 2.9 | 3.0 | 2.9% | 3.3%
Cc1nn(-c2ccccc2)c(C)c1/C=N/NC(=O)c1cc(-c2cccs2)[nH]n1 | 0.0082µM* | ? | ? | 73.8 | 5.7% | 0.82µM*
O=C(NCCS(=O)(=O)N1CCN(c2ccccc2)CC1)C1CCCCC1 | -21.5% | 3.7 | 0.7 | -9.7 | · | -15.3%
Cc1ccc(Cn2c(C(C)Nc3nc(-c4ccc(C)cc4)cs3)nc3cc(Cl)c(Cl)cc32)cc1 (stereo unspecified) | -15.1% | -4.4 | 0.5 | -1.7 | · | ?
O=[N+]([O-])c1ncn(C23CC4CC(CC(C4)C2)C3)n1 | -20.6% | 7.8 | 0.7 | -3.4 | · | -10.6%
CCOC(=O)N1CCN(C(=O)c2ccccc2NC(=O)c2ccc(C(C)(C)C)cc2)CC1 | -25.7% | 4.9 | -5.7 | 30.9 | 1.1% | 5.9%
C1CNCCOCCNCCN1 | -12.8% | ? | ? | 1.3 | 3.9% | -12.9%
Fc1cccc(Cc2c(-c3cccc(Br)c3)nc3ccc(Br)cn23)c1 | ? | -1.8 | 5.8 | 34.6 | · | -29.2%
[NH-]c1ncnc2c1N=C[N+]2=CC=CCO | 4.11µM* | 1.2 | · | 10.2 | 5.7% | 2.59µM*
COc1ccc(CC(N)c2csc(Nc3ccc(S(C)(=O)=O)cc3)n2)cc1 (stereo unspecified) | 23.1µM* | -9.7 | -17.7 | -14.2 | · | ?
